Laboratory results: PubChem BioAssay (NCI)
Several values for one entry are separate records, joined by “and”; a condition that tells them apart may be missing. Identical values can stand only once. About 83,000 compounds went through this panel and 20% of them were active in at least one assay; those are over-represented in the sample as a whole.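 Assay: single dose, 48 h. Readout: percent growth (0 = no net growth; negative = cell death). Active: <10.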 Values without a mark were called inactive. Activity calls are given as the source filed them.

What follows are compounds tested on HL-60(TB) leukemia (assay: NCI-60 one-dose screen, 48 h (100 = growth as untreated, 0 = no growth, -100 = all killed)). Conditions: 10 µM unless noted.

| SMILES | growth |
| --- | --- |
| c1ccc(-c2cn3ccnc3c(-c3ccc4ncn(C5CCCCC5)c4c3)n2)cc1 | 32.9% |
| N#CC(C#N)=C1NC(c2ccccc2)=C(c2ccccc2)C(c2ccccc2Cl)=C1C#N | 79.2% |
| CC(=O)/C(=C\c1c(-c2ccccc2)[nH]c2ccccc12)S(C)(=O)=O | -55.2% (active) |
| CCCCCCCCCC(=O)Oc1ccc(/C(=C(/C)c2ccccc2)c2ccc(OCCN3CCCC3)cc2)cc1 | -30.4% (active) |
| Cc1nn(-c2nc3ccccc3[nH]2)c2c1C(c1ccc(OCC(N)=O)cc1)CC(=O)N2 (stereo not given) | 113% |
| CCN1C(=O)N(CC)C2C1NN=c1s/c(=C\c3cccc([N+](=O)[O-])c3)c(=O)n12 (stereo not given) | -37.1% (active) |
| CC(=O)Nc1ccc(S(=O)(=O)N2C(=O)CCC2C(=O)Nc2ccccc2)cc1 (stereo not given) | 25.1% |
| CCCCN(CCCC)CCCO | 95.5% |
| O=C(NNc1ccccc1)OCc1ccccc1 | 5.98% (active) |
| COc1ccc(NC(=O)C2c3ccccc3C(=O)N(CC(C)C)C2c2cccs2)cc1 (stereo not given) | 90% |
| C=C(C)[C@@H]1CC[C@]2(C)[C@H](CC=C3[C@@H]4[C@H](C)[C@@H](C)CC[C@]4(CO)CC[C@]32C)[C@@]1(C)CCCN | -45.2% (active) |
| Cc1cc(-c2cc(C)c(N)cc2C)c(C)cc1N | 90.2% |
| CCCCCCCC(=O)SCC/C=C/[C@@H]1CC(=O)NCc2cccc(n2)C2=N[C@@](C)(CS2)C(=O)N[C@@H](C(C)C)C(=O)O1 | 19.9% |
| Cc1ccc(-c2nc([P+](c3ccccc3)(c3ccccc3)c3ccccc3)c(N3CCOCC3)o2)cc1 | -27.7% (active) |
| Cc1ccc(S(=O)(=O)NCCCNc2nccc(-c3c(-c4cccc(F)c4)nc4occn34)n2)cc1 | 44.8% |
| CCOC(=O)c1ccc2[nH]c(O)c(C(=Nc3ccc(N(C)C(=O)CN4CCN(C)CC4)cc3)c3ccccc3)c2c1 | -52.6% (active) |
| CC(=O)c1c(O)c(C)c(O)c2c1OC1=CC(=O)/C(=C(/C)N)C(=O)C12C (stereo not given) | 84.4% |
| Cc1cc(N)c2ccccc2[n+]1CCCCCCCCCC[n+]1c(C)cc(N)c2ccccc21 | -65% (active) and -69.4% (active) |
| Cc1cccc2c1NC(=O)C2(c1ccc(O)cc1)c1ccc(O)cc1 | 83% |
| CNC(=O)Cc1nc(-c2cccc(NS(=O)(=O)c3c(F)cccc3F)c2F)c(-c2ccnc(Nc3ccccc3)n2)s1 | 57.8% |

| SMILES | growth |
| --- | --- |
| COc1ccc(-c2cnc(N)nc2-c2ccc(OC)cc2O)cc1 | 79% |
| O=[N+]([O-])c1ccc(NS(=O)(=O)c2ccccc2)c2ccccc12 | 21.2% |
| C=C(C)[C@@H]1CC[C@]2(CO)CC[C@]3(C)[C@H](CC[C@@H]4[C@@]5(C)C=C(C#N)C(=O)C(C)(C)[C@@H]5CC[C@]43C)[C@@H]12 | -26.1% (active) |
| Cc1ccc(C2=Nc3c(ccc4c(C)c(C)c(=O)oc34)OC2)cc1 | 98.3% |
| COC(=O)/C(CCC=C(C)C)=C1\[C@@H](OC(C)=O)C[C@@]2(C)[C@H]1C[C@@H](O)[C@H]1[C@@]3(C)CC[C@H](NCCCNCCCCNCCCN)[C@@H](C)[C@@H]3CC[C@@]12C | 37.2% |
| CN1C(=O)/C(=C/c2nc(-c3cccc(F)c3)n3ccccc23)c2ccccc21 | 92.6% |
| CC(=Nc1ccccc1)C1=C(O)C(Cc2ccc(O)cc2)NC1=O (stereo not given) | -51.5% (active) |
| O=C(NCCc1nccs1)c1cnc2c(S)cccc2c1 | 16.6% |
| C=C1CC[C@@H]2[C@](C)(COC(C)=O)[C@H](OC(C)=O)CC[C@@]2(C)[C@@H]1CC(Sc1ccccc1)C1=CCOC1=O (stereo not given in full) | -46.5% (active) |
| CN(C)c1ccc2nc3ccc(=O)cc-3sc2c1 | -21.3% (active) and -7.59% (active) |
| O=C1/C(=C2/C=Nc3ccccc32)N(O)c2ccccc21 | 8.87% (active) |
| N#Cc1nn(-c2cc(=O)[nH]c3ccc(Cl)cc23)c(N)c1C#N | 0.972% (active) |
| OB1OCc2cc(/C=C/c3cccc(C(F)(F)F)c3)ccc21 | -6.49% (active) |
| CC(=O)c1ccc(NCC(=O)Nc2ccccn2)cc1 | 109% |
| O=C(O)CCCCc1ccc([N+](=O)[O-])cc1 | 74.8% and 93.9% |
| Cc1cc2c(F)c(Oc3ncnc(Nc4ccc(N5C[C@@H](C)N[C@@H](C)C5)cc4)c3C#N)cc(F)c2[nH]1 | -54.6% (active) |
| COc1cc(CN2CCC(N3CCCC3=O)c3ccccc32)cc(OC)c1OC (stereo not given) | 56.4% |
| Nc1n[nH]c2ccc([C@@H]3Nc4cc5c(cc4[C@H]4C6CCC(C6)[C@@H]34)C(=O)NC5)cc12 (stereo not given in full) | -39.2% (active) |
| CC[N+](CC)=c1cc2oc3cc(N(C)C)ccc3nc-2cc1C | -8.38% (active) |
| C#CCn1c(-c2cccc(OCCCCl)c2)nc2c1c(=O)n(C)c(=O)n2C | -15.7% (active) |
